Inconclusive results are not listed. Calls of active or inactive are those of the source. Rule for the calls: active = hit-call score of the fitted dose curve at least 0.9, where 1 is the maximum; inconclusive = response in the unintended direction; inactive = score below 0.9.
biological target: human Peroxisome Proliferator-activated Receptor alpha (PPARa), PPARA (gene 5465) (UniProt Q07869); test: ERF_US_NR_hPPARA: Eurofins (ERF) Nuclear Receptor (NR) Cell Based Protein-Protein Interaction LeadHunter Assay for human Peroxisome Proliferator-activated Receptor alpha (PPARa) Agonism
Sequence (Q07869 whole entry, looked up): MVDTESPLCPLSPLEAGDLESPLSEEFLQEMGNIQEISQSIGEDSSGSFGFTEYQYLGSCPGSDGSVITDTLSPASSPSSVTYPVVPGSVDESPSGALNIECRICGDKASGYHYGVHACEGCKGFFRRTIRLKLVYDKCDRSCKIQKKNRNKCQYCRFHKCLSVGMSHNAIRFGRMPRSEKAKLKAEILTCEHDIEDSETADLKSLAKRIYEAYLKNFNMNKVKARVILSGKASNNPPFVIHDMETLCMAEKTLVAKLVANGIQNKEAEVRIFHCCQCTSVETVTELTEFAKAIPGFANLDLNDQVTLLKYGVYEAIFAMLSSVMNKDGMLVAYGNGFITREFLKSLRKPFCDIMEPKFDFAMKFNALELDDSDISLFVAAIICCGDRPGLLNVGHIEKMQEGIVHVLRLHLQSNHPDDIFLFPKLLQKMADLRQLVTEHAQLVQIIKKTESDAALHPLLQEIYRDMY
Description: ERF_US_NR_hPPARA is a cell-based, single-readout assay that uses extracted gene-proteins […]. Measurements were taken 5 hours after chemical dosing in a 384-well plate. See PPARalpha Human NHR Cell Based Agonist Protein-Protein Interaction Assay, DiscoverX.ERF_US_NR_hPPARA is an assay component calculated from theERF_US_NR_hPPARA assay. It is designed to measure radioligand binding using a type of binding reporter as detected by scintillation counting with radiometry technology.Data from the assay component ERF_US_NR_hPPARA was analyzed at the assay endpoint, ERF_US_NR_hPPARA, in the positive analysis fitting direction relative to DMSO as the negative control and baseline of activity. Using a type of binding reporter, gain-of-signal activity can be used to understand changes in binding as they relate to gene PPARA. To generalize the intended target to other relatable targets, this assay endpoint is annotated to the nuclear receptor intended target family, where the subfamily is non-steroidal.
Cells were seeded in a total volume of 20 uL into white walled, 384-well microplates and incubated at 37C overnight prior to testing.Briefly, intermediate dilution of sample stocks was performed to generate 5X sample in assay buffer. 5 uL of 5X sample was added to cells and incubated at 37C for 300 minutes. Final assay vehicle concentration was 1%. The results are expressed as a percent efficacy of the control ligand.

SMILES | outcome | AC50
O=C(O)C(F)(F)C(F)(F)C(F)(F)C(F)(F)C(F)(F)C(F)(F)C(F)(F)F | inactive | –
O=C(O)C(F)(F)C(F)(F)C(F)(F)C(F)(F)C(F)(F)C(F)(F)C(F)(F)C(F)(F)Cl | inactive | –
O=C(CC(=O)C(F)(F)C(F)(F)C(F)(F)F)c1cccs1 | – | 12.6 µM (active)
CN(CCOc1ccc(CC2SC(=O)NC2=O)cc1)c1ccccn1 (centres undefined) | inactive | –
O=C(O)C(F)(F)OC(F)(F)C(F)(F)OC(F)(F)F | inactive | –
O=S(=O)(O)C(F)(F)C(F)(F)C(F)(F)C(F)(F)C(F)(F)C(F)(F)F | inactive | –
CC(C)(Oc1ccc(C(=O)c2ccc(Cl)cc2)cc1)C(=O)O | – | 50 µM (active)
O=C(O)C(F)(F)C(F)(F)C(F)(F)C(F)(F)C(F)(F)C(F)(F)C(F)F | inactive | –
O=S(=O)(O)C(F)(F)C(F)(F)C(F)(F)C(F)(F)C(F)(F)C(F)(F)C(F)(F)C(F)(F)F | inactive | –
